Screening results deposited in PubChem BioAssay by National Center for Advancing Translational Sciences (NCATS).
This is a sample that favours compounds with a hit; in the whole collection about 0.36% have one here.
ERG-DNA inh – qHTS for Small Molecule Inhibitors of the ERG Ets/DNA interaction; Transcriptional regulator ERG (Homo sapiens), P11308; fluorescence polarization, His-ERG Ets domain / labelled DNA; Potency, µM (series often up to 76.9 µM), for the others: at the highest dose FP activity, negative = inhibition, hits mostly inhibitors; 370,000 compounds, 0.028% hits; AID 624246, 2012; active means well fitted inhibition curve with a large enough effect in the polarisation, with a control signal flat; inconclusive means small, poorly fitted or top-dose-only effect, or effect the other way, or a change in a side signal; inactive means no such curve, though single readings can be large or run the other way; the % refers to the polarisation;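 further: polarization taken with two DNA probes labelled with fluorescein and Texas red; potency means the concentration at half of the fitted maximal effect; % of control where 0% means no effect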
Target sequence (P11308 whole entry, looked up, the tested form may be a part): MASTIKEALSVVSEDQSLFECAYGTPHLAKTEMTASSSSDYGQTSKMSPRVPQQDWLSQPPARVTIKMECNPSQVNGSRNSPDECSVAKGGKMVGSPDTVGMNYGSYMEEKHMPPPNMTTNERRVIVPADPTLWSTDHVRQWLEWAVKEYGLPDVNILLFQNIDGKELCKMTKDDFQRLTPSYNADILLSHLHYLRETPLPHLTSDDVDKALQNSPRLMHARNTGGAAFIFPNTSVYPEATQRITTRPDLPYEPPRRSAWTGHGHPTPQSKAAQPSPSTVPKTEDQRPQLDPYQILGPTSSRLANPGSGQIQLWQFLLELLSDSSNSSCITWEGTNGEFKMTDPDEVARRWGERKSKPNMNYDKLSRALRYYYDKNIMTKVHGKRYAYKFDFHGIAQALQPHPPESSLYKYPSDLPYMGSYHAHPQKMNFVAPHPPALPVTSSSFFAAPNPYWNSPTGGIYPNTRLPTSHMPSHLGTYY
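His-tagged ERG Ets domain (1 uM in the protein solution; 300mM KCl, 50mM Tris-HCl, 1mM EDTA, 1mM DTT, pH 7.5) received compound, then a probe mix of 5 nM fluorescein-DNA and 100nM Texas-615-DNA. Fluorescence polarization was read for both dyes.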
PTHR1 agonist – qHTS for PTHR1 Agonists: Primary Screen; 410,000 compounds, 0.075% hits; HEK293 GP2 PTHR1 cells, GloSensor cAMP luminescence, 1 h; Potency, µM (highest dose often 115 µM), inactives show at the highest dose activation, usual class: activators; Parathyroid hormone/parathyroid hormone-related peptide receptor (Homo sapiens), Q03431; further: potency means the concentration at half of the fitted maximal effect; nearly all actives have a fitted effect of over 55% in size
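HEK-293-derived GP2 cells expressing PTHR1 and a GloSensor cAMP reporter, 3,000/well, plated overnight, given luciferin plus IBMX (each 0.5 mM as added) for 1 h at 37 °C, then compound for 1 h at 37 °C. Luminescence was read after 15 min at room temperature.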
Mm-Cpn inhibitor – Inhibitors of TCP-1 ring complex (TRiC) of Methanococcus maripaludis (MmCpn): qHTS; Chaperonin Mm-Cpn (Methanococcus maripaludis); purified Mm-Cpn ATPase, ADP Transcreener TR-FRET; Potency, µM (highest dose often 76.9 µM), without a hit: top-dose activity, negative = inhibition, usual class: inhibitors; 330,000 compounds, 0.031% hits; AID 504842, 2011; further: potency means the concentration at half of the fitted maximal effect; on the % scale 0 is the no-effect control and ±100 the full control effect; nearly all actives have a fitted effect of over 80% in size
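Purified archaeal Mm-CPN (25nM final) preincubated 10 min at 37degC with compound, then 10uM ATP for 30 min at 37degC; ADP measured by HTRF Transcreener TR-FRET; buffer 30 mM TRIS pH 7.4, 100mM KCl, 5mM MgCl2, 1mM DTT.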
CCT chaperon mod – High-Throughput Screening for Modulators of Cytosolic Chaperonin Activity; purified chaperonin ATPase assay, HTRF ADP detection, 30 min; activity change, % (test concentration not listed), hits read low; 360,000 compounds, 0.3% hits; AID 651819, 2012; in the data active means activity change below about -30%; further: on the % scale 0 is the no-effect control and ±100 the full control effect
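Enzyme 40 or 20 nM (batch-dependent) in Tris pH 7.4/KCl/MgCl2/DTT; cpd 76 uM single point; ATP 10 uM; 30 min 37 °C; Transcreener ADP HTRF detection, 30 min RT; ratio 665/615.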
RGS4 inhibitor – Inhibitors of Regulator of G Protein Signaling (RGS) 4: qHTS. 390,000 compounds, 0.039% hits. AID 504845, 2011. Regulator of G-protein signaling 4 (Homo sapiens), P49798. Transcreener GDP fluorescence polarization, RGS4-accelerated GTP hydrolysis. Potency, µM (doses to about 114 µM), for the others: top-dose activity change, negative = inhibition, usual class: inhibitors; further: potency means the concentration at half of the fitted maximal effect; on the % scale 0 is the no-effect control and ±100 the full control effect; nearly all actives have a fitted effect of over 75% in size
Target sequence (P49798 whole entry, looked up): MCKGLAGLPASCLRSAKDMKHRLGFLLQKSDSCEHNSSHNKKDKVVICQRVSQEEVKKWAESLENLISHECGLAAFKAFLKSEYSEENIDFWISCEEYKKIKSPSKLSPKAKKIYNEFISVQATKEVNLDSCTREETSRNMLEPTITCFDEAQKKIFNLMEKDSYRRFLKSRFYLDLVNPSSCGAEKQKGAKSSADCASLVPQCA
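MLSMR compounds (23 nl, pin-transferred) preincubated 10 min at room temperature with a 500nM (2x) first reagent, then RGS4 at 900nM (2x) plus Transcreener GDP mix added; fluorescence polarization (620/688 nm) read before and after 90 min at 30 °C.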
* = called active by the depositor; i = inactive; ? = inconclusive; nt = not tested or not shown; [ ] = remark or other dose. Unless noted, the call rests on the fitted dose curve; in most records, active means well fitted curve in the direction sought with a large enough effect; inconclusive means small, poorly fitted or top-dose-only effect, or another doubt; inactive means no such curve, though single readings can be large; an effect the other way counts as inactive or inconclusive.

SMILES | ERG-DNA inh | PTHR1 agonist | Mm-Cpn inhibitor | CCT chaperon mod | RGS4 inhibitor
COc1ccc(NC(=O)CCC(=O)c2cc(C)sc2C)cc1 | 6.1% | i | -4.5% | -42.6* | -5.6%
COc1ccccc1NS(=O)(=O)c1ccc(-c2cnc(C3CC3)o2)cc1 | -0.7% | -21.3% | 0.8% | -76.5* | -30.1%
O=C(CNC(=O)COc1ccccc1)NCc1cccnc1 | -9.1% | i | 1.0% | -41.4* | 11.1%
COc1ccccc1-c1cc2nc(C)c(CCC(=O)NCCc3cccc(C)c3)c(C)n2n1 | 1.4% | -47.0% | nt | nt | -14.1%
Cc1cccc(N(CC(=O)NC(C)C)C(=O)c2ccc(N3CCCC3)nc2)c1 | -0.8% | -8.1% | 1.7% | -34.8* | 0.1%
O=c1ccn([C@@H]2O[C@H](COP(=O)(O)O)[C@@H](O)[C@H]2O)c(=O)[nH]1 | nt | nt | nt | nt | 37.7µM*
COc1ccccc1/C=C(/CC(=O)NCc1ccc(F)cc1)c1nc2ccccc2s1 | -7.8% | -48.1% | -3.7% | -1.8 | -17.4%
Cc1ccccc1OCCNc1ccc(C(F)(F)F)cc1[N+](=O)[O-] | 4.7% | -26.0% | -2.6% | -52.8* | ?
CCOC(=O)N1CCN(C(=O)C(CC(C)C)NC(=O)C2CCCCC2)CC1 (configuration not stated) | -8.8% | i | 0.9% | -0.7 | 7.6%
O=C(O)C=Cc1ccc(Cn2ccnc2)cc1 | nt | nt | nt | nt | 2.67µM*
CCOC(=O)NN1C(=O)c2ccccc2NC1c1cccs1 (configuration not stated) | 35.5µM* | -11.4% | -2.2% | -0.8 | -17.2%
CCC(=O)N1CCCc2cc(S(=O)(=O)N3CCC(C(=O)Nc4ccc(C#N)cc4)CC3)ccc21 | 3.8% | -5.0% | nt | nt | -3.4%
CCCCc1cc(=O)oc2cc(C)cc(OCC(=O)NC(Cc3ccc(Cl)cc3)C(=O)O)c12 (configuration not stated) | -14.8% | -23.9% | -2.1% | -60.3* | -2.5%
COc1cccc(NC(=O)Cn2c(=O)c3cccn3c3ccc(F)cc32)c1 | -4.2% | i | nt | nt | -10.2%
CCOC(=O)C1CCCN(C(=O)c2ccc3nc(-c4ccccc4)c(-c4ccccc4)nc3c2)C1 (configuration not stated) | 7.2% | -4.6% | 39.8µM* | -2.5 | 6.2%
COc1ccc(CC(=O)Nc2nc(C)cs2)cc1 | 12.9% | -3.0% | -0.9% | -5.6 | -2.7%
COc1ccc(CC(=O)NC2=NCCS2)cc1 | -1.1% | i | -0.7% | -0.1 | -50.0%
CCCCCSc1nc2sc3c(c2c(=O)n1-c1ccc(OC)cc1)CCN(C(C)=O)C3 | 0.7% | -44.3% | nt | nt | -22.4%
CC(C)N(CCC(=O)c1ccc2ccccc2c1)Cc1ccccc1 | -7.6% | -94.4% | -0.3% | -1.5 | 0.67µM*
COc1ccc2cc3cc(C(=O)NCc4cccnc4)oc3nc2c1 | -0.1% | -21.7% | -1.6% | -67.9* | ?
COC(=O)c1ccc(-c2ccc(C3C4C=CCC(C)C4C(=O)N3Cc3ccccc3)c(F)c2)cc1 (configuration not stated) | nt | nt | nt | nt | 3.1%
CCOc1ccc(-c2csc(NC(=O)c3ccc(S(=O)(=O)N4CCc5ccccc5C4)cc3)n2)cc1 | -0.2% | -18.4% | ? | -0.6 | -13.0%
O=C(CCNC(=O)C1CCN(S(=O)(=O)c2ccccc2)CC1)NCc1cccc(Cl)c1 | 5.4% | -32.2% | -5.2% | -82.9* | -34.3%
CSC1=NC2(CCN(C(=O)NC3CCCCC3)CC2)N=C1c1ccc(C(C)(C)C)cc1 | 1.4% | i | nt | nt | -11.2%
C#Cc1ccc([C@H]2C=C(C(=O)NCc3ccccc3)O[C@@H](OCC)[C@@H]2CCCO)cc1 | 0.2% | ? | nt | -68.2* | -19.6%
SMILES | ERG-DNA inh | PTHR1 agonist | Mm-Cpn inhibitor | CCT chaperon mod | RGS4 inhibitor
CCC(=O)N1c2ccccc2CC1C(=O)NCc1ccc(CC)cc1 (configuration not stated) | -2.9% | -29.9% | nt | nt | -26.3%
CCOC(=O)c1ccc(N2C(=O)C3CC=CCC3C2=O)cc1 (configuration not stated) | nt | i | -3.1% | -46.0* | 5.5%
O=C(COC(=O)/C=C/c1ccc(Cl)cc1Cl)NCCC1=CCCCC1 | 2.2% | i | -1.3% | 0.3 | 14.5%
O=C1NC(=S)SC1=Cc1ccc(F)cc1 | 4.9% | -31.8% | nt | -3.6 | 14.9%
COc1ccc(CC(=O)Nc2nc(C(C)(C)C)cs2)cc1 | -6.3% | -37.1% | 3.5% | -67.3* | 1.4%
COC(=O)c1cc(NCc2c(F)cccc2Cl)ccc1N1CCOCC1 | 3.3% | 2.51µM* | -2.3% | 0.3 | -11.9%
O=C(O)c1cc(Cl)c2c(c1)OCO2 | 6.6% | i | -0.4% | -61.0* | 9.0%
CCOC(=O)c1cccc(NC(=O)CCn2c(-c3ccc(F)cc3)cc(C(=O)OCC)c2C)c1 | 15.5% | i | nt | nt | 14.1%
COc1ccc(CNC(=O)C2CCN(C(=O)c3ccc(-n4ccc5ccccc54)s3)CC2)cc1 | -1.3% | -10.0% | nt | nt | -0.8%
COc1ccc(C(=O)N2CCC(c3nc(-c4ccc(S(=O)(=O)N5CCCC5)cc4)no3)CC2)cc1 | -3.1% | -22.3% | nt | nt | -14.6%
COc1ccccc1-c1noc2c1C(=O)N(Cc1cn(-c3ccccc3)nn1)CC2 | nt | i | nt | 1.1 | nt
CCOC(=O)N1CCN([N+]([O-])=NOc2cc(O/N=[N+](\[O-])N(CC)CC)c([N+](=O)[O-])cc2[N+](=O)[O-])CC1 | nt | nt | nt | nt | -12.0%
CC(C)(C)c1n[nH]c(=S)n(/N=C/c2cccs2)c1=O | 6.8% | -17.1% | -0.1% | -35.4* | -14.3%
O=C(Nc1ccc2c(c1)C(=O)NC2=O)c1ccccc1 | -6.7% | -3.6% | -22.8% | 0.1 | 2.8%
CC(=O)N1CCN(S(=O)(=O)c2cccc(C(=O)Nc3ccc(OC(F)F)cc3)c2)CC1 | 4.7% | -9.2% | 0.4% | -38.9* | 12.5%
Cc1cccc(NC(=O)c2cc3c(=O)n(Cc4ccco4)ccc3nc2C)c1 | -2.7% | -61.5% | nt | nt | 6.3%
CN(NC(=O)c1ccccc1F)c1ccc([N+](=O)[O-])cn1 | -0.3% | -14.7% | 1.3% | -43.0* | 9.0%
COc1ccccc1/C=C(/CC(=O)NCc1ccccc1)c1nc2ccccc2s1 | -0.2% | -22.2% | -2.5% | -33.9* | -11.1%
CC(NC(=O)COC(=O)CNC(=O)c1ccccc1Cl)C1CC2CCC1C2 (configuration not stated) | 2.5% | i | 1.8% | -39.7* | -11.3%
O=C(Cn1cnc2ccccc2c1=O)NCC(=O)N1CCN(Cc2ccc3c(c2)OCO3)CC1 | -5.9% | -0.8%[57.5 µM] | -0.5% | -0.7 | -26.7%
